Test results from PubChem BioAssay (EPA / NIEHS).
The source made the active and inactive calls. Rule for the calls: active = hit-call score of the fitted dose curve at least 0.9, where 1 is the maximum; inactive = score below 0.9.

Test: CCTE_Padilla_ZF_Score.Craniofacial: CCTE's 144 Hour Post-fertilization zebrafish Assay Score for Craniofacial Malformation, Padilla Lab (AID 2284405)
Protocol: CCTE_Padilla_ZF_Phenotype_Score is a whole embryo, multiplexed assay using zebrafish ova exposed for 144 hours post fertilization on a 96-well plate.CCTE_Padilla_ZF_Score.Craniofacial is one of one assay component(s) measured or calculated from the CCTE_Padilla_ZF_Phenotype_Score assay. It is designed to make measurements of zebrafish development as detected with brightfield microscopy of developing zebrafish embryos.Data from the assay component CCTE_Padilla_ZF_Score.Craniofacial was analyzed into 1 assay endpoints. This assay endpoint, CCTE_Padilla_ZF_Score.Craniofacial, was analyzed in the positive analysis fitting direction relative to DMSO as the negative control and baseline of activity. Using a type of viability reporter, gain-of-signal activity can be used to understand changes in developmentals as they relate to the whole embryo. To generalize the intended target to other relatable targets, this assay endpoint is annotated to the zebrafish development intended target family, where the subfamily is craniofacial morphogenesis.
Zebrafish husbandry: Wild type adult zebrafish (Danio rerio; undefined outbred stock obtained from Aquatic Research Organisms, Hampton, NH, 03842) were housed in an AAALAC-approved animal facility at 28C with a 14:10 h light: dark cycle (lights on at 08:30 h). Adult fish (2-3 females per male; density = 15-20 adults per tank) were kept in one of several 9-liter (L) flow-through colony tanks (Aquaneering Inc., San Diego, CA). All adults in a colony tank were placed in a 2 L (static) breeding tank (Aquatic Habitats, Apopka, FL) one hour prior to light onset. Typically, adults from two to three colony tanks were mated on the same day. Two hours after light onset the adults were returned to the colony tank. All embryos were gathered from each breeder tank, pooled, and placed in a 28C water bath for 2 h, followed by two washes with 0.06% bleach (v/v) in 10% Hanks' Balanced Salt Solution (13.7 mM NaCl 0.54 mM KCl, 25 uM Na2HPO4, 130 uM CaCl2 100 um MgSO4 and 420 um NaHCO3,), hereafter referred to as Hanks' solution, for 5 min in order to remove any residual bacteria or fungi. Immediately following washing, the embryos were examined, and healthy embryos were separated from dead or unfertilized eggs and moved into fresh Hanks'. Chemical exposures: Zebrafish embryos were exposed in 96-well plates. Between 6- and 8-hours post fertilization (hpf), healthy embryos (with chorions) were transferred, one embryo per well, into 96 well (0.5 mL) microtiter plates (Cell Culture-Treated, Flat-Bottom Microplate 96 well [Corning Costar, Kennebunk, ME; Cat 09-761-145]) filled with 200 uL of Hanks' solution. A random number generator was used to assign the order in which the rows of embryos were plated in 96 well plates each week. After plating, the embryos were dosed with 0.8 uL of the chemical dosing solution then immediately sealed with AlumaSeal II (Excel Scientific Inc, Victorville, CA) to prevent volatilization of the chemicals, and then placed in a leakproof secondary container. These containers were placed in an incubator maintained on a 14:10 h light: dark cycle at 26C for rearing. On 5 dpf, live larvae were gently moved out of the plate with test chemicals and into a new 96 well mesh plate (Millipore Corp., Bedford, MA) with just the Hanks' solution. Once within the mesh well plate, the animals were rinsed with 400 uL of fresh Hanks' three times, and then the plates were covered with a non-adhesive material (Microseal A, BioRad, Hercules, CA), plate lid added, and then plate sides wrapped in Parafilm (PM992, Bermis Company, Neenah, WI), and returned to the incubator. […]

SMILES	outcome	AC50
FC(F)=C(F)C(F)(F)C(F)(F)C(F)(F)C(F)(F)C(F)(F)C(F)(F)F	inactive	
FC(F)C(F)(F)COCC1CO1 (stereo not given)		118 µM (active)
FC(F)(F)COC(OCC(F)(F)F)OCC(F)(F)F	inactive	
NCC(F)(F)C(F)(F)C(F)(F)C(F)(F)F	inactive	
O=C(Cl)C(F)(F)C(F)(F)C(F)(F)C(=O)Cl	inactive	
FC(F)(F)C(F)(F)C(F)(F)C(F)(F)C(F)(F)C(F)(F)I	inactive	
O=S(=O)(O)CCC(F)(F)C(F)(F)C(F)(F)C(F)(F)C(F)(F)C(F)(F)F	inactive	
C[Si](C)(C)C(F)(F)C(F)(F)C(F)(F)F	inactive	
OCCC(F)(F)C(F)(F)C(F)(F)C(F)(F)F	inactive	
OC(O)(C(F)C(O)(O)C(F)(F)F)C(F)(F)F		35.5 µM (active)
